Source: PubChem BioAssay
Shown are actives, neighbours in structure and some others; about 21% of the full set was active somewhere.
HCMV inh – inhibitors of human cytomegalovirus; HFF cells, HCMV-luciferase reporter, 72 h; stronger effect = lower value; activity change, negative = inhibition, % at 57.5 µM; 410,000 compounds, 4.5% hits; AID 1259415; in the data active = activity change below about -60%; inconclusive = no clear call, values can overlap the other calls; inactive = above about -39%; also: % is scaled to controls: 0 for no effect and ±100 for the full control effect
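Human foreskin fibroblasts infected with luciferase-reporter HCMV at MOI 1 PFU/cell, compounds at two doses. Luciferase measured 72 h post infection; normalized to buffer-only basal and Salinomycin (10uM) controls.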
Shiga inhibitor – Shiga toxin inhibition; Vero cells, Shiga toxin protein synthesis inhibition reporter; inhibition, % at 38.7 µM; 290,000 compounds, 9.2% hits; in the data active = inhibition mostly above about 28%, no sharp cut-off; inactive = mostly below about 43%; also: 0% is about no effect
Pf growth 96h – P. falciparum growth inhibition at 96 hours; P. falciparum luciferase reporter growth, 96 h; Potency, µM (series often up to 28.7 µM), inactives show top-dose activity change, negative = inhibition, most hits filed as inhibitors; 320,000 compounds, 6.9% hits; also: potency is read from the fitted curve at half-maximal effect; % is scaled to controls: 0 for no effect and ±100 for the full control effect
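Compounds incubated with erythrocytes infected by luciferase-expressing P. falciparum (2% hematocrit, 0.05% parasitemia final) for 96 hours, 37 C in 5% CO2. Growth inhibition scored as decreased luciferase luminescence.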
Cycloheximide cs – affects cycloheximide protein synthesis inhibition readout, counter-screen. max response, %. cell reporter, cycloheximide protein synthesis inhibition counterscreen. 300,000 compounds, 12% hits; in the data active = max response mostly above about 13%, no sharp cut-off; inactive = mostly below about 14%; also: read at 38.3 µM for the half of the compounds with a filed dose; 0% is about no effect
HCV inhibitor – inhibitors of hepatitis C virus infection; Potency, µM (top dose mostly 41.8 µM), for the others: at the highest dose activity change, negative = inhibition, actives largely listed as inhibitors; Huh7.5.1 HCVcc-Cre infection, luciferase reporter, 44 h; 340,000 compounds, 3.4% hits; also: potency is read from the fitted curve at half-maximal effect; % is scaled to controls: 0 for no effect and ±100 for the full control effect
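After 44 h co-culture of compound, cells and HCVcc-Cre (~0.5 moi), substrate is added for 15 min at room temperature and luciferase measured over 15 sec. Cells were seeded at 1,000/well and pre-cultured 4 h.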
Pf growth 48h – P. falciparum growth inhibition at 48 hours (one generation); 310,000 compounds, 5.9% hits; P. falciparum luciferase growth in erythrocytes, 48 h; Potency, µM (highest dose often 28.7 µM), for the others: top-dose activity change, negative = inhibition, hits mostly inhibitors; also: potency is read from the fitted curve at half-maximal effect; % is scaled to controls: 0 for no effect and ±100 for the full control effect
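Erythrocytes infected with P. falciparum carrying an integrated firefly luciferase reporter (2% hematocrit, 0.1% parasitemia final) were exposed to compounds in RPMI 1640 with 0.5% Albumax at 37 C, 5% CO2. Growth inhibition was scored as reduced luminescence.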
* marks the source's active call; other numbers are inactive results; i = inactive; ? = inconclusive; . = not tested or not shown; [ ] = remark or other dose. Unless noted, calls follow the shape of the dose curve; as a rule, active = well fitted inhibition curve with a large enough effect; inconclusive = small, poorly fitted or top-dose-only effect, or another doubt; inactive = no such curve, though single readings can be large or run the other way.

SMILES	HCMV inh	Shiga inhibitor	Pf growth 96h	Cycloheximide cs	HCV inhibitor	Pf growth 48h
COc1ccc(NC(=S)c2ccc3ccccc3n2)cc1	.	59.9*	53.8%	45.3*	5.3%	67.6%
COc1ccccc1/C=N/NC(=O)c1c(-c2ccccc2)noc1C	-23.5	-7.2	2.08µM*	-7.2	10.5%	-14.8%
COc1ccc(NC(=O)c2ccc3ncsc3c2)c2ccccc12	-13.5	17.4	-19.6%	3.9	-12.1%	?
Clc1ccc(Nc2nc(N3CCOCC3)nc(N3CCOCC3)n2)cc1Cl	15.9	9.2	13.1µM*	0.8	5.2%	?
CCCOC(=O)c1c(NC(=O)C2c3ccccc3Oc3ccccc32)sc2c1CCCC2	0.6	.	.	.	.	.
N#Cc1ccc(NC(=O)COC(=O)C2=COCCO2)cc1	-9.9	-3.4	33.3%[5.75 µM]	28.0	-7.0%	24.5%
CCN1CCN(Cc2cc(=O)oc3ccc(C)cc23)CC1	11.1	-7.4	23.9%	-3.7	-11.4%	2.4%
COc1ccc(C(=N/O)/C(=N/O)c2ccc(OC)cc2)cc1	6.8	-23.7	-3.3%	12.6	3.0%	-3.8%
COc1cccc(CN2CCN(S(=O)(=O)c3ccc(Cl)s3)CC2)c1	25.9	31.8	9.2%	12.6*	0.6%	17.4%
COC(=O)C1=C(C)NC(=O)NC1c1ccc(OC(=O)c2ccco2)cc1 (centres undefined)	1.2	-4.4	?	1.1	32.0%	9.9%
COc1cccc(/C=N/n2c(N)nc3ccccc32)c1OC	85.5	37.5	.	25.4*	-6.4%	?
COc1ccccc1C(=O)Nc1ccc2nc(SCC(=O)N3CCCc4ccccc43)sc2c1	18.8	.	.	.	.	.
CN1CCc2nc(SCc3ccccc3Br)c(C#N)cc2C1	-20.2	-13.9	13.3%	-2.3	7.94µM*	?
Cc1cccc(-n2c(=O)c3c(c4cc(C)ccc4n3C)n(CC(=O)NCCC3=CCCCC3)c2=O)c1	21.7	.	.	.	.	.
COc1ccc(C(=O)c2nccc3cc(OC)c(OC)cc23)cc1OC	.	.	0.738µM*	.	?	1.17µM*
CN(C)c1ccc(/C=N/NC(=O)c2ccccc2)cc1	24.6	53.4*	36.5%	33.3*	-15.2%	59.8%
Cc1cnc(NC(=O)Nc2ccc(Cl)cc2)s1	-104.4*	152.6*	-3.6%	56.6*	?	140.7%
Cc1ccc(CSc2nc3ccccc3cc2C=O)cc1	-97.0*	22.1	?	-1.4	?	0.2%
CCN(Cc1cc2cc(C)ccc2[nH]c1=O)C(=O)c1cccc([N+](=O)[O-])c1	-16.7	7.4	-8.9%	-2.4	-21.7%	18.3%
Cn1c(SCC(=O)N2CCCC2)nnc1-c1ccc(S(=O)(=O)N2CCCC2)cc1	-18.1	-18.3	1.3%	-0.5	14.5%	-6.5%
COCC(=O)Nc1ccc2nc3n(c(=O)c2c1)CCCCC3	-7.1	12.6	-10.3%	12.4*	6.4%	16.1%
Cc1cc(C)n2nc(C(=O)Nc3ccc4c(c3)OCCO4)nc2n1	48.7	.	38.2%	.	0.6%	52.8%
Cc1ccc2cccc(NC(=O)c3ccc(-c4cccc(Cl)c4Cl)o3)c2n1	-2.5	.	.	.	.	.
Cc1ccc(CNC(=O)c2cn(C)c3ccc(S(=O)(=O)N(C)C4CCCCC4)cc3c2=O)cc1	23.3	.	.	.	.	.
CCc1ccc(/C=N/NC(=O)c2cc(-c3ccncc3)nc3ccccc23)s1	-66.1*	8.6	?	-5.1	?	?
SMILES	HCMV inh	Shiga inhibitor	Pf growth 96h	Cycloheximide cs	HCV inhibitor	Pf growth 48h
CCOc1ccc(CCNC(=O)c2c3c(nc4ccccc24)C(=O)N(C2CCCCC2)C3)cc1	7.7	.	.	.	.	.
Clc1ccc(OCc2nc(-c3ccccn3)n[nH]2)cc1	29.2	20.8*	.	40.3*	?	-1.7%
Cc1[nH]c2ccccc2c1C1(O)C(=O)N(Cc2ccc3c(c2)OCO3)c2ccccc21 (centres undefined)	20.5	12.0	13.1µM*	-2.3	6.4%	-21.0%
CC(SC1=NCCS1)C(=O)Nc1nnc(-c2ccc(F)cc2)s1 (centres undefined)	26.2	33.8	-3.6%	5.6	0.0%	6.9%
C=CCNC(=O)CN1CCC(n2nnc3cc(C(F)(F)F)ccc32)CC1	5.5	-28.1	180.4%	-3.6	0.4%	-3.6%
O=C1CCC(O)CCN1CCSc1ccccc1 (centres undefined)	142.5	50.2*	109.2%	33.6*	4.3%	34.4%
O=C(c1cccc(S(=O)(=O)Nc2ccc(F)cc2)c1)N1CCOCC1	0.0	.	36.0%	.	1.6%	7.2%
CCCCCCOc1ccc(/C=C/C(=O)N2CCOCC2)cc1OC	-27.5	-5.4	-4.6%	-2.8	-6.0%	14.3%
Cc1cc(C)c(N=Cc2c(O)c3ccccc3oc2=O)c(C)c1	16.9	.	1.7%	15.4*	13.7%	10.4µM*
CC1CCN(c2nc3ccc(C(=O)NCCCN4CCCCC4)cc3s2)CC1	8.3	29.4*	14.1%	28.3*	-10.2%	-13.4%
COC(=O)c1ccc2c(=O)n(CCCCCC(=O)O)c(=S)[nH]c2c1	-62.6*	-9.7	?	-3.1	13.2%	?
CCOc1ccc(NS(=O)(=O)c2ccc(N)cc2)cc1	43.7	-5.5	.	5.7	5.1%	-1.2%
CC1(C)OC(=O)C(=NNc2ccc(Br)cc2)C(=O)O1	-19.0	115.2*	-3.0%	31.2*	-2.2%	-2.1%
COc1ccc(NC(=O)CN(C)C(=O)/C=C/c2cn(-c3ccccc3)nc2-c2ccc(C)cc2)cc1	-38.0	.	13.1µM*	.	?	9.28µM*
CC(OC(=O)c1cc(S(=O)(=O)N2CCOCC2)ccc1F)C(=O)NCc1ccc2c(c1)OCO2 (centres undefined)	9.6	.	-9.1%	.	1.9%	-15.0%
O=C(CCCc1ccccc1)Nc1nccs1	18.7	.	.	.	6.4%	.
O=C(CSc1ncc2c(n1)-c1ccccc1N(Cc1ccc(F)cc1)S2(=O)=O)c1ccc(Cl)cc1	2.2	.	.	.	.	.
Cc1nonc1CN(C)C(=O)c1ccc(OC2CCN(C(=O)c3cccnc3)CC2)cc1	35.0	-3.9	-33.0%	-2.9	1.5%	39.2%
CC(C)c1ccc(C(=O)CSc2ncn[nH]2)cc1	90.2	81.4*	-16.7%	30.6*	-1.0%	71.5%
COc1ccc(CCNC(=O)C(=O)NCCC2CCCCN2S(=O)(=O)c2ccccc2)cc1 (centres undefined)	?	.	0.0%	.	-4.6%	14.7µM*
